Assay [1] concerns the target 5'-AMP-activated protein kinase catalytic subunit alpha-2 (Homo sapiens) (UniProt P54646). Particulars: at 1 µM.
Assay [2] deals with T1, NUAK family SNF1-like kinase 1 (Homo sapiens) (UniProt O60285).
T1 sequence (whole entry): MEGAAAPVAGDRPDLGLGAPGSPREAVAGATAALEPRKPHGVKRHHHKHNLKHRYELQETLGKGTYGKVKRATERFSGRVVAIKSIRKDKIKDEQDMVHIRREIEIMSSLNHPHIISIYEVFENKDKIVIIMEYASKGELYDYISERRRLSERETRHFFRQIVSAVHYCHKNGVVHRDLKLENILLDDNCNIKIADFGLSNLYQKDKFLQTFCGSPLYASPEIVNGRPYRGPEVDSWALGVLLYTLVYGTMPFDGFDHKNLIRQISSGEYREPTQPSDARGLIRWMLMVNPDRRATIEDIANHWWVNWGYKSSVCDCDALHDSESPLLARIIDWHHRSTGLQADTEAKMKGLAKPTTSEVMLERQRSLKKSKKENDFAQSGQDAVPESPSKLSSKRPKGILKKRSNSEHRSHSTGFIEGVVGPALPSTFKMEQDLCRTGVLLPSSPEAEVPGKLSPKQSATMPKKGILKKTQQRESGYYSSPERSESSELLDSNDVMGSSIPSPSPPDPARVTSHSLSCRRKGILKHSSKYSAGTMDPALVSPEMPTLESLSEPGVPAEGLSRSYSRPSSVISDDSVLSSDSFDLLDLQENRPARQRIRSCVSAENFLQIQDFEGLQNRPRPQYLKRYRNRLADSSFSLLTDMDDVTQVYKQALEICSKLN
The settings on record: at 0.1 µM.

Assay [3] concerns the target T1, NUAK family SNF1-like kinase 1 (Homo sapiens). The settings on record: at 1 µM.
Assay [4] deals with T2, Serine/threonine-protein kinase BRSK1 (Homo sapiens) (UniProt Q8TDC3).
T2 sequence (whole entry): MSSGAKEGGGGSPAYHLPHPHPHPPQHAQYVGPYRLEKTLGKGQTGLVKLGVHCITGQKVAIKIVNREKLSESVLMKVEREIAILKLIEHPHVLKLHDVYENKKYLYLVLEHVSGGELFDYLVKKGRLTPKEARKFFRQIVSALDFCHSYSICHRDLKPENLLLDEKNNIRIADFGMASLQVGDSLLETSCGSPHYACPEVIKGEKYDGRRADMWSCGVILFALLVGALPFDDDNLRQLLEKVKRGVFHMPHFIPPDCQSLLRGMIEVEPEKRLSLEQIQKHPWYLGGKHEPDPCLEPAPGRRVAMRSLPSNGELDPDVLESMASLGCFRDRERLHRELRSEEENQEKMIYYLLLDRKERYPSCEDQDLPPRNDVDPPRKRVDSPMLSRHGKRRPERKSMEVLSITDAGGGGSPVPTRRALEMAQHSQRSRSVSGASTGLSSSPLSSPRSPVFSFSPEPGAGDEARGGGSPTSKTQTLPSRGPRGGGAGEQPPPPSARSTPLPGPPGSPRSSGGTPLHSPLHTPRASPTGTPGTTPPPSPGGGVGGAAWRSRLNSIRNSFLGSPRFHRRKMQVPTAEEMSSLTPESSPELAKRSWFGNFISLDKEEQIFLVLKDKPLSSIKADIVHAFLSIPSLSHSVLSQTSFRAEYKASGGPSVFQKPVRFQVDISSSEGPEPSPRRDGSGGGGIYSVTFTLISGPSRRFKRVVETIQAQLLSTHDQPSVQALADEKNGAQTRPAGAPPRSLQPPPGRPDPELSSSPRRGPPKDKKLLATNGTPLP
The settings on record: at 0.1 µM.

Assay [5] deals with T2, Serine/threonine-protein kinase BRSK1 (Homo sapiens). Particulars: at 1 µM.
Assay [6] deals with T3, Serine/threonine-protein kinase BRSK2 (Homo sapiens) (UniProt Q8IWQ3).
T3 sequence (whole entry): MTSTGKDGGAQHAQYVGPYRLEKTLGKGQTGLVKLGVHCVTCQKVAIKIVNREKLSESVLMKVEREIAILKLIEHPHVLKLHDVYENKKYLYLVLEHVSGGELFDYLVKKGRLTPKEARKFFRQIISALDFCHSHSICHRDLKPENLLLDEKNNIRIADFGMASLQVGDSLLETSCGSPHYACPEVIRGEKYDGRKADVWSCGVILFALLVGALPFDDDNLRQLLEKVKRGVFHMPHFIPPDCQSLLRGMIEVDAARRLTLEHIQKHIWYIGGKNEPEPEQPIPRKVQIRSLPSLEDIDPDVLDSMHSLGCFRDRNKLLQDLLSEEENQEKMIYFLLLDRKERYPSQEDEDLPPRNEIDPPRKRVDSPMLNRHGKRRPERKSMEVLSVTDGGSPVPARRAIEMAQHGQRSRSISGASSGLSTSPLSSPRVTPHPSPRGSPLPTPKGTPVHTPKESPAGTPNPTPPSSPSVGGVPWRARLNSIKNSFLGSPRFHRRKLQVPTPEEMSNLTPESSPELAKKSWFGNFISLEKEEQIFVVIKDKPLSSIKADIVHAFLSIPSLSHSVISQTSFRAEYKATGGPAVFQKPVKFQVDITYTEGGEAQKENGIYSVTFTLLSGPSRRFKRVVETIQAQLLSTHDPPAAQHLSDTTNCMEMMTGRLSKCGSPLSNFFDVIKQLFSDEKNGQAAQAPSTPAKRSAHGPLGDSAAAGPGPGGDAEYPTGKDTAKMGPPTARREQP
Particulars: at 0.1 µM.

The target in assay [7] is T3, Serine/threonine-protein kinase BRSK2 (Homo sapiens). The settings on record: at 1 µM.
Assay [8] addresses Calcium/calmodulin-dependent protein kinase type 1D (Homo sapiens) (UniProt Q8IU85). The settings on record: at 0.1 µM.
Assay [9] has the same target. The settings on record: at 1 µM.
Assay [10] addresses Calcium/calmodulin-dependent protein kinase type II subunit alpha (Homo sapiens) (UniProt Q9UQM7). The settings on record: at 0.1 µM.
Assay [11] has the same target. Particulars: at 1 µM.
The target of assay [12] is Calcium/calmodulin-dependent protein kinase type II subunit delta (Homo sapiens) (UniProt Q13557). Particulars: at 0.1 µM.
Chain of Calcium/calmodulin-dependent protein kinase type II subunit delta (Homo sapiens) (Q13557 whole entry): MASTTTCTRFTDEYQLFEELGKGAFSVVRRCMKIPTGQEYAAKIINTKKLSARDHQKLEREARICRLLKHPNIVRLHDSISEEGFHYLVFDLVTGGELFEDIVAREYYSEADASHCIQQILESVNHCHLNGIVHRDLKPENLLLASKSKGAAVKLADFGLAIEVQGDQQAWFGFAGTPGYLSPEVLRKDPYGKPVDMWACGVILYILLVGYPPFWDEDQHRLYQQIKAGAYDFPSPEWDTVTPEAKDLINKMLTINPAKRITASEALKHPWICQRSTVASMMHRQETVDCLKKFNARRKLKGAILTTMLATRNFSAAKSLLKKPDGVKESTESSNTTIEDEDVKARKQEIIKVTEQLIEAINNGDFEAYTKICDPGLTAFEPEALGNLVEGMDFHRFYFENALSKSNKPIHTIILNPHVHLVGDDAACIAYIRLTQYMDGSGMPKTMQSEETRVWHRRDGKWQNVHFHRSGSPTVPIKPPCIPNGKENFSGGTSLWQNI
Assay [13] shares this target. Particulars: at 1 µM.
The target in assay [14] is T4, Calcium/calmodulin-dependent protein kinase type IV (Homo sapiens) (UniProt Q16566).
T4 sequence (whole entry): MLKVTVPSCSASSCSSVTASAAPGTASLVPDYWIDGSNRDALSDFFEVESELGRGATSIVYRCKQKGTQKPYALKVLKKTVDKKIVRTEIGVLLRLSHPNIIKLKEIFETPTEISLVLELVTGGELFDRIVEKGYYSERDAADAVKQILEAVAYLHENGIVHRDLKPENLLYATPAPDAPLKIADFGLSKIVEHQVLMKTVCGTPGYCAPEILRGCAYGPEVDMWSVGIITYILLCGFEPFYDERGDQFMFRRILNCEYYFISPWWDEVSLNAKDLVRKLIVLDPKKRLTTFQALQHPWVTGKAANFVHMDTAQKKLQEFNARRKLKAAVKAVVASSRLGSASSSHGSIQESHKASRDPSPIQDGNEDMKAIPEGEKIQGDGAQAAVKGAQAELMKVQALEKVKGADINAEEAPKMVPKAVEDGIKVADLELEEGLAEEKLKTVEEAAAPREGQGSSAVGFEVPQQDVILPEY
The settings on record: at 0.1 µM.

Assay [15] concerns the target T4, Calcium/calmodulin-dependent protein kinase type IV (Homo sapiens). The settings on record: at 1 µM.
In assay [16] the target is T5, Serine/threonine-protein kinase Chk1 (Homo sapiens) (UniProt O14757).
T5 sequence (whole entry): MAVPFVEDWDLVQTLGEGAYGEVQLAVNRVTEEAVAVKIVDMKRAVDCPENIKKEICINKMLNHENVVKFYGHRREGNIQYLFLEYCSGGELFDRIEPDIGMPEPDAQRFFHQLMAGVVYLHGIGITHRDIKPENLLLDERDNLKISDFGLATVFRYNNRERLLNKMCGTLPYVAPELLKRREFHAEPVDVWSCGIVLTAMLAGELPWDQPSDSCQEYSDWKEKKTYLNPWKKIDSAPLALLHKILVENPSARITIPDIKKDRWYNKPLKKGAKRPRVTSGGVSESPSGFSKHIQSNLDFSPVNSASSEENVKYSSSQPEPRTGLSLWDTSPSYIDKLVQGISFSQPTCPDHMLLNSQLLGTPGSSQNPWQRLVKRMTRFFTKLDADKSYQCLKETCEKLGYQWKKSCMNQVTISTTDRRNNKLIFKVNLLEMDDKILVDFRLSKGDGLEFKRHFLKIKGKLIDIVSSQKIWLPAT
The settings on record: at 0.1 µM.

Assay [17] has as its target T5, Serine/threonine-protein kinase Chk1 (Homo sapiens). The settings on record: at 1 µM.
Assay [18] has as its target Serine/threonine-protein kinase Chk2 (Homo sapiens) (UniProt O96017). Particulars: at 0.1 µM.
For assay [19] the target is unchanged. Particulars: at 1 µM.
Assay [20] deals with Death-associated protein kinase 1 (Homo sapiens) (UniProt P53355). The settings on record: at 0.1 µM.
Chain of Death-associated protein kinase 1 (Homo sapiens) (P53355 whole entry, looked up): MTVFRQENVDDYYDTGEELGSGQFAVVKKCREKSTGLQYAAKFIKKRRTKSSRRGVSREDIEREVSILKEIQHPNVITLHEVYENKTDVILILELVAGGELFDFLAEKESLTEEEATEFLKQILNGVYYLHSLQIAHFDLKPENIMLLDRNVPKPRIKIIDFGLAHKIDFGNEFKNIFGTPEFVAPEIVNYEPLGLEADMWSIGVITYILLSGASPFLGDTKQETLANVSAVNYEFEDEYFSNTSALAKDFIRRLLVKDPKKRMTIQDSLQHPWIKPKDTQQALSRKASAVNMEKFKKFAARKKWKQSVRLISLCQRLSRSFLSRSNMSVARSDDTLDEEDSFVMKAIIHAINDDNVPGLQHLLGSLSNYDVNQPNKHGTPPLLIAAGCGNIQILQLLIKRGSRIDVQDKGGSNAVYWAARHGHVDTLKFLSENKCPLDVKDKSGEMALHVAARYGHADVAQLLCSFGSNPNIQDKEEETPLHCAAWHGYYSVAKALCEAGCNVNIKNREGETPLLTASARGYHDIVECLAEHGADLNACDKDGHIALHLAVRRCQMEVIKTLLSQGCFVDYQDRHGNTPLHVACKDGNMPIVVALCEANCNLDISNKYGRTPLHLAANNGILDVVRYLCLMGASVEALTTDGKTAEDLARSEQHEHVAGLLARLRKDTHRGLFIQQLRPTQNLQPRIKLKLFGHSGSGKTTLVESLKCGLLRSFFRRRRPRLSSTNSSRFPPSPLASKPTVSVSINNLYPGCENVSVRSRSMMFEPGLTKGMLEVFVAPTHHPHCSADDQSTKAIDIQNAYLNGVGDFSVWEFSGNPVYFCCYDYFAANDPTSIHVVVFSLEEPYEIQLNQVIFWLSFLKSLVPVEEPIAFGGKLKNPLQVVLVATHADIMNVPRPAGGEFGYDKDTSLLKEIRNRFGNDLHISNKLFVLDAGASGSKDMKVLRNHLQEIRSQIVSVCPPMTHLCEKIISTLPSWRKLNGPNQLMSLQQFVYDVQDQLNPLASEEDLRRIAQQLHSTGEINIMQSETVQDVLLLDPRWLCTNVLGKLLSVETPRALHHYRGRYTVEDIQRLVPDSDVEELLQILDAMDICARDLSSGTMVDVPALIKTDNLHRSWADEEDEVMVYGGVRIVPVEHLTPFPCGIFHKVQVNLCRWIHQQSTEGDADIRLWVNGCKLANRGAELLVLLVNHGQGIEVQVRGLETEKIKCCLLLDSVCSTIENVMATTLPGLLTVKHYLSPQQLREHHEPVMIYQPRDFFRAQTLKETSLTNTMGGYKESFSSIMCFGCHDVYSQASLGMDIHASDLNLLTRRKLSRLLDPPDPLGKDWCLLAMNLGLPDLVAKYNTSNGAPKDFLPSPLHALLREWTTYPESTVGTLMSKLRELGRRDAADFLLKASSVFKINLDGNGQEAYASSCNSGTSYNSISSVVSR

SMILES strings stand for the structures.

Chain of 5'-AMP-activated protein kinase catalytic subunit alpha-2 (Homo sapiens) (P54646 whole entry, looked up): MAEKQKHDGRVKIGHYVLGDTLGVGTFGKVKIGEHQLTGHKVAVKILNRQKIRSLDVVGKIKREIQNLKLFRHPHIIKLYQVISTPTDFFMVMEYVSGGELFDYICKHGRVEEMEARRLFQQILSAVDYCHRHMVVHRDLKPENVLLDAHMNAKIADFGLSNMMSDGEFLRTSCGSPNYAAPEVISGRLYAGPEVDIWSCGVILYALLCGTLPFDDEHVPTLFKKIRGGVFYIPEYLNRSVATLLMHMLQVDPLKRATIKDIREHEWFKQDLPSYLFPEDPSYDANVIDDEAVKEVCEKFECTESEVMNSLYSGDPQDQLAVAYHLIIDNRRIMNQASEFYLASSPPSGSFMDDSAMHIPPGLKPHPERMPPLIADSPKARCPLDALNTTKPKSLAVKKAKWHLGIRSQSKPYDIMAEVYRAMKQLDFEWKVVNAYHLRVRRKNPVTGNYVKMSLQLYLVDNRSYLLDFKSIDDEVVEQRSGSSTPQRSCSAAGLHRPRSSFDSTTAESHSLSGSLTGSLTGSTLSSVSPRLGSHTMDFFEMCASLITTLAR
Chain of Calcium/calmodulin-dependent protein kinase type II subunit alpha (Homo sapiens) (Q9UQM7 whole entry): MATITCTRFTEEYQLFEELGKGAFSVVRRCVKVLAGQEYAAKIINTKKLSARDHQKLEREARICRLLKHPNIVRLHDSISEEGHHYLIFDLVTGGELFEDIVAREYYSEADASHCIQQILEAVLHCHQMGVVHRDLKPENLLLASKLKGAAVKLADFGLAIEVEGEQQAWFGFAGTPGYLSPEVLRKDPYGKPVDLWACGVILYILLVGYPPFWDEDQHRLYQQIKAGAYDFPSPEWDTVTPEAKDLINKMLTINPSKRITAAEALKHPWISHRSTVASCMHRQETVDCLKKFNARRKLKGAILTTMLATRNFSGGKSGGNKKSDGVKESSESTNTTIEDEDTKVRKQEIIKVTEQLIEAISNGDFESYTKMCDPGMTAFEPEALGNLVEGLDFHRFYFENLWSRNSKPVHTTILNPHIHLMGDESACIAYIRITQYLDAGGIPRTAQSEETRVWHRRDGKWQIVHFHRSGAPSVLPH
Chain of Calcium/calmodulin-dependent protein kinase type 1D (Homo sapiens) (Q8IU85 whole entry, looked up): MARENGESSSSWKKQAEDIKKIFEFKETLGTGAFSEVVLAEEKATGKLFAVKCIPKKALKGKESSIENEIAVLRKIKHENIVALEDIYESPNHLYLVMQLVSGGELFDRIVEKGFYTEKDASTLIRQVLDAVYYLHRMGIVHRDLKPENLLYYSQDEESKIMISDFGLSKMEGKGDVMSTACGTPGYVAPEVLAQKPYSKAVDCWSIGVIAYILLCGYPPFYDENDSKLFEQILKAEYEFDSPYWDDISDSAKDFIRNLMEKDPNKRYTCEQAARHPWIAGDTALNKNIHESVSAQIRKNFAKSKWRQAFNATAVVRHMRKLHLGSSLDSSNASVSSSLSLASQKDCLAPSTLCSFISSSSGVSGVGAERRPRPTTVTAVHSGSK
Chain of Serine/threonine-protein kinase Chk2 (Homo sapiens) (O96017 whole entry): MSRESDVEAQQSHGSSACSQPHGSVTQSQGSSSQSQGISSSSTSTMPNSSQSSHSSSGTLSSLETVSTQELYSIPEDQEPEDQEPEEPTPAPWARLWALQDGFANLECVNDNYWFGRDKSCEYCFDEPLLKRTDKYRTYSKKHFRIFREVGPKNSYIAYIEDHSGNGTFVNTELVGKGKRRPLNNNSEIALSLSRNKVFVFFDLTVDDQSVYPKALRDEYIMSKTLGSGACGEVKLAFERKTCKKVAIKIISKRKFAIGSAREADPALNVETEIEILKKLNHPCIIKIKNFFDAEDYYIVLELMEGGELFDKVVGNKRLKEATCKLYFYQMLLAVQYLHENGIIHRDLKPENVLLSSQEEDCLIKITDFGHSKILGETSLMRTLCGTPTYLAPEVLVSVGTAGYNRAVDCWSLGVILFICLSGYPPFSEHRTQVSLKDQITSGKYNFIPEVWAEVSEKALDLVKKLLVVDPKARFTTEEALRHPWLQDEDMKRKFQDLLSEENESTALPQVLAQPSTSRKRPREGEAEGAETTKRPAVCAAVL

As for `CNC(=O)c1cc(-c2ccc(F)cc2)cc(-c2ccc(S(=O)(=O)N3CCCC3)cc2)c1N`, the inhibition is 2.93% in assay [1]; 1.2% in [2]; 1.2% in assay [3]; 1.39% in assay [4]; -2.02% in assay [5]; 0.91% in assay [6]. In addition, the inhibition was 2.02% in assay [7]; -0.49% in assay [8]; 1.09% in assay [9]; 0.94% in assay [10]; 1.06% in assay [11]; 3.1% in assay [12]. The inhibition in assay [13] was 3.89%; in assay [14], -1.57%; in assay [15] it was 1.17%; in assay [16] it was 8.01%; in [17] it was 11.8%; in assay [18], 6.61%. Besides, the values for the inhibition in assay [19] and in assay [20] were 8.16% and 10.6%, respectively.

For `Nc1ncc(-c2cccc(S(N)(=O)=O)c2)c2scc(-c3ccc(F)c(Cl)c3)c12`, the inhibition in [1] turned out to be 4.34%; in [2], 0.82%; in assay [3], 2.44%; in [4], 1.61%; in [5], 5.62%; in [6], 3.28%. Moreover, the inhibition in assay [7] was determined as 6.56%; in assay [8], 1.24%; in assay [9], 0.88%; in [10] it was 3.36%; in assay [11], 0.53%; in assay [12] it was 3.74%. The inhibition in [13] is 2.95%; in assay [14], 1.75%; in assay [15], 1.03%; in assay [16], 5.24%; in assay [17], 2.44%; in assay [18], 3.46%. The values for the inhibition in assay [19] and in assay [20] were 7.7% and 5.41%, respectively.

On to `COc1cc(N2CCN(C(C)C)CC2)ccc1Nc1nc(Nc2ccc(F)cc2C(N)=O)c2cc[nH]c2n1`, for which the inhibition in assay [1] is 13.2%; in [2], 66.6%; in assay [3] it was 85%; in [4] it was 2.21%; in [5], -0.11%; in [6] it was 0.22%. The inhibition is 1.71% in assay [7]; 10.9% in assay [8]; 52.8% in [9]; 9.8% in assay [10]; 53.3% in assay [11]; 29% in [12]. For the same molecule, the inhibition in assay [13] was 75.1%; in [14], 4.5%; in assay [15] it was 29.3%; in assay [16] it was 3.09%; in [17] it was 27.8%; in assay [18], 49.6%. Further, the inhibition was found to be 79.1% in [19] and 5.07% in assay [20].

The term inhibition denotes the change of the read-out against control, counted positive when it falls.

(Values after ChEMBL document CHEMBL1961873, “Compounds: GSK PKIS; Assays: Nanosyn kinase panel” (2012).)
